# Assay outcomes from PubChem.
# In the library only some 11% were active in any assay of this set; here they are far more common.
# PNC assembly inh: blocks assembly of the perinucleolar compartment; 140,000 tested, 3.1% active; AID 2417; activity change (PNC), negative = inhibition, % at 10 µM; PC3M PTB-GFP, PNC prevalence imaging, 16 h; active compounds read low;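 active means readout at or below -70, meaning at least 70% loss of cells showing the perinucleolar compartment, a nuclear body marking cancer cells; inconclusive means readout between -30 and a set limit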;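 further: plate controls were DMSO wells for no effect and camptothecin positive control wells for full effect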
#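 Read-out is percentage of cells bearing a perinucleolar compartment, from automated 20x imaging of fixed, Hoechst-stained PC3M PTB-GFP cells. Cells were seeded 4 h, then exposed 16 h to compound (23 nl of library stock) in duplicate plates.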
# ALOX12 inhib: 12-hLO (ALOX12) enzyme inhibition; P18054; purified 12-hLO, xylenol orange hydroperoxide absorbance; Potency, µM (doses to about 57.1 µM), for inactives: top-dose activity change, negative = inhibition, most hits filed as inhibitors; 150,000 tested, 0.12% active; AID 1452; active means well fitted curve in the direction sought with a large enough effect; inconclusive means small, poorly fitted or top-dose-only effect, or another doubt; inactive means no such curve, though single readings can be large; an effect the other way counts as inactive or inconclusive; further: potency means the concentration at half of the fitted maximal effect; nearly all actives have a fitted effect of over 55% in size
#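 150 nM 12hLO, 25 mM Hepes pH 7.0 + 0.01% Triton X-100; cpd preinc 15 min RT; 40 uM arachidonic acid, 30 min RT; Fe-XO 30 min; A573/A405 ratio as read-out.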
# IMPase Li cell: cell-permeable IMPase inhibitors with lithium potentiation; CHO-M1 cells, IP1 TR-FRET (IP-One), carbachol + lithium; Potency, µM (series often up to 59.4 µM), without a hit: at the top dose activity, negative = IMPase inhibition, usual class: inhibitors; 210,000 tested, 0.35% active; AID 1457; active means well fitted curve in the direction sought with a large enough effect; inconclusive means small, poorly fitted or top-dose-only effect, or another doubt; inactive means no such curve, though single readings can be large; an effect the other way counts as inactive or inconclusive;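 further: IP1 builds up when IMPase is blocked and the TR-FRET signal falls; potency means the concentration at half of the fitted maximal effect; plate controls were basal vehicle for no effect and high inhibitor control for full effect; nearly all actives have a fitted effect of over 50% in size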
#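 IP1 accumulation measured by competitive TR-FRET in lysed CHO-M1 cells after 30 min compound exposure at 37C, with a small lithium addition to potentiate weak responses. Hill-equation AC50 from ratio and donor-channel data.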
# IMPase cell inh: cell-permeable inhibitors of inositol monophosphatase (IMPase); 120,000 tested, under 10 active; AID 901; inhibition (IP1 accumulation), % at 46.1 µM; CHO-M1 cells, IP1 accumulation, HTRF TR-FRET ratio; P97697; active means well fitted curve in the direction sought with a large enough effect in the signal ratio, not every such curve was filed as active; inconclusive means small, poorly fitted or top-dose-only effect, or a change in a side signal; inactive means no such curve, though single readings can be large or run the other way; the % refers to the signal ratio;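 further: cells stimulated with carbachol in lithium chloride buffer; plate controls were DMSO basal wells for no effect and reference inhibitor wells for full effect; higher means more IMPase inhibition seen as more IP1 and lower FRET ratio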
#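 Cellular IMPase inhibition is scored as a rise in cytosolic IP1, detected by competitive TR-FRET between d2-labelled IP1 and a europium anti-IP1 antibody. M1-expressing CHO cells were stimulated with carbachol for 30 min at 37C, with lithium (50 mM LiCl) present in the buffer.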
# HPGD inh: blocks human HPGD enzyme activity | AID 894 | 150,000 tested, 4.3% active | Potency, µM, inactives show top-dose activity change, negative = inhibition, most hits filed as inhibitors | P15428 | purified HPGD, NADH fluorescence kinetic, PGE2 substrate; further: potency means the concentration at half of the fitted maximal effect
# Target sequence (P15428 whole entry, looked up): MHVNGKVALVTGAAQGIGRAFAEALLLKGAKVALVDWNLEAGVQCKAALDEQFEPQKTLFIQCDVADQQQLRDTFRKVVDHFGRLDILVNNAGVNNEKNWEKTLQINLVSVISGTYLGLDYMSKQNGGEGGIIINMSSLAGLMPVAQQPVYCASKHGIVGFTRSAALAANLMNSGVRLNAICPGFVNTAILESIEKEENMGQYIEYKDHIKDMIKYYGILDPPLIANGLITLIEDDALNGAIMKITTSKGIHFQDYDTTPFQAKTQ
#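 20 nM HPGD preincubated 15 min at room temperature with compound in 50 mM Tris-HCl pH 8, 0.01% Tween 20. Started with 1 mM NAD+ and 30 uM prostaglandin E2; NADH fluorescence (360/450 nm) read 5 times over 30-s intervals, last minus first.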
# ALDH1A1 block: inhibitors of human aldehyde dehydrogenase 1A1; Purified ALDH1A1, NADH fluorescence, propionaldehyde substrate; AID 1030; P00352; Potency, µM (titrated, usually from 75.3 µM), inactives show at the top dose activity, negative = inhibition, most hits filed as inhibitors; 220,000 tested, 7.3% active;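 further: potency means the concentration at half of the fitted maximal effect; plate controls were no enzyme wells and a reference inhibitor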
# Target sequence (P00352 whole entry, looked up): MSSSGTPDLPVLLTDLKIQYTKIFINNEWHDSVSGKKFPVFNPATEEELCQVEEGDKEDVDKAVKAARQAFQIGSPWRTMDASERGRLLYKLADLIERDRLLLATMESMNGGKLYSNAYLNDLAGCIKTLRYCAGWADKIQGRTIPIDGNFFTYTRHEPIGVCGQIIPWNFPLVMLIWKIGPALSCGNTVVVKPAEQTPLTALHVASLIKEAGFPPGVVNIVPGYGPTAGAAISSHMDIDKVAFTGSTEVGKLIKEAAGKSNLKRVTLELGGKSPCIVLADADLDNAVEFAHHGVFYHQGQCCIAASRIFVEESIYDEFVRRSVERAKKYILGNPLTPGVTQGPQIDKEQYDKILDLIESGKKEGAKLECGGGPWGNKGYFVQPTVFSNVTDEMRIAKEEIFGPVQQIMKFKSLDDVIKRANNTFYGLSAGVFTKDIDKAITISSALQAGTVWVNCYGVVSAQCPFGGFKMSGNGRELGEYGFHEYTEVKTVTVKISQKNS
# The depositor's hits bear a star; u = inconclusive; x = no result shown; [ ] = remark or other dose. Unless noted, the call rests on the fitted dose curve; in most records, active means well fitted inhibition curve with a large enough effect (not every such curve was filed as active); inconclusive means small, poorly fitted or top-dose-only effect, or another doubt; inactive means no such curve, though single readings can be large or run the other way. Unless noted, on the % scale 0 is the no-effect control and ±100 the full control effect.
SMILES,PNC assembly inh,ALOX12 inhib,IMPase Li cell,IMPase cell inh,HPGD inh,ALDH1A1 block
N[C@@H](CO)C(=O)NNCc1ccc(O)c(O)c1O,x,6.0%[25.6 µM],0.8%,4.8[20.6 µM],-2.2%,u
CCc1cc(C(=O)NNC(=S)Nc2cccc(C)c2)cs1,u,-4.2%,6.6%,1.7,-7.6%,u
CC(C)n1c(=O)[nH]c2ccccc21,-7.8,-3.0%,-9.1%[38.3 µM],3.4,-10.1%,12.0%
c1cncc(-c2nc(-c3ccco3)cs2)c1,9.2,-3.5%,17.7%[38.3 µM],-9.5,u,1.26µM*
CCCCc1c2ccccc2nc2[nH]c3ccccc3c12,x,-2.7%,-18.5%,x,2.6%,-3.1%
Cc1cccn2c(=O)c(C=NCCO)c(Nc3ccc(Cl)cc3)nc12,x,x,3.1%,x,x,3.1%
CN(C)c1ccc(-c2nc(NC3CCNCC3)c3ccccc3n2)cc1,x,-2.8%,11.5%,x,-14.2%,-5.3%
COc1ccc(C(=O)NNc2ccccc2)cc1OC,-2.7,u,-11.4%[38.3 µM],4.1,u,22.4µM*
COc1cc(N/C(N)=N/c2nc(C)cc(C)n2)c(OC)cc1Cl,x,x,14.6%,x,x,12.1%
Cc1ccc(Cl)c(OCC(=O)NCc2ccco2)c1,u,5.6%,23.2%[38.3 µM],-0.7,-29.9%,u
c1ccc(C(c2nnnn2C2CCCCC2)N2CCc3ccccc3C2)nc1 (stereo unspecified),u,-9.7%,17.6%[38.3 µM],10.8,u,u
Cn1cc(-c2nc3cnc(Oc4ccccc4)nc3n(CCC#N)c2=O)c2ccccc21,x,-1.4%,-5.6%,x,-0.6%,-3.8%
COc1ccc(C(=O)NNC(=O)c2ccccc2[N+](=O)[O-])cc1[N+](=O)[O-],x,x,10.2%,x,x,12.6µM*
Oc1oc(-c2cccc3ccccc23)nc1/C=N/c1nccs1,u,-1.6%,-2.7%,3.8,-4.0%,9.2%
O=C(c1ccccc1)c1ccc2n1CC[C@H]2C(=O)O,x,2.5%[25.6 µM],7.9%,3.3[20.6 µM],-17.3%,-3.7%[20.9 µM]
CCC(NC(=O)CCCc1ccccc1)c1ccccc1 (stereo unspecified),-9.6,-2.1%,9.7%,x,-7.0%,-4.1%
COC(=O)N1CCC2(CCCN(c3ncccn3)C2)CC1,x,0.7%,-2.8%,x,-13.3%,-0.6%
COc1cc(Cl)c(C)cc1NC(=O)Cn1cc(S(=O)(=O)N2CCC(C)CC2)c2ccccc2c1=O,x,x,x,4.5,x,x
O=C(c1cc(C(F)(F)F)cc(C(F)(F)F)c1)N1CCC2(CCCN(Cc3ccccc3)C2)CC1,x,4.8%,24.8%,x,-8.9%,4.1%
COc1cc(C2NC(=O)NC(O)(C(F)(F)F)C2C(=O)c2cccs2)ccc1O (stereo unspecified),3.1,-1.4%,20.4%[38.3 µM],4.5,-6.6%,22.4µM*
CCOC(=O)C1CCN(CCC(=O)Nc2ccc(F)cc2)CC1,x,x,15.2%,x,x,10.5%
COc1cc(C2C(C#N)=C(N)Oc3cc(C)n(CC4CCCO4)c(=O)c32)cc2c1OCO2 (stereo unspecified),13.0,-5.1%,2.2%[38.3 µM],2.0,-18.5%,25.1µM*
O=C(COc1ccc2oc(-c3ccccc3)cc(=O)c2c1)Nc1ccccc1,-112.5*,-1.3%,u,-2.3,-13.8%,7.0%
COC(=O)c1c(N)n(-c2ccc(N3CCOCC3)cc2)c2nc3ccccc3nc12,14.5,-11.1%,10.4%[38.3 µM],13.8,-25.8%,17.8µM*
CCOC(=O)C1CCN(c2c(NCCCN(CC)c3ccccc3)c(=O)c2=O)CC1,22.8,2.9%,28.0%[38.3 µM],-1.2,u,-5.2%
SMILES,PNC assembly inh,ALOX12 inhib,IMPase Li cell,IMPase cell inh,HPGD inh,ALDH1A1 block
O=C(CNC(=O)c1ccco1)OCC(=O)c1cccc2ccccc12,26.4,-6.4%,u,-8.4,-17.5%,22.4µM*
CC(C)COc1ccc(C(=O)NCc2ccco2)cc1,u,1.9%,25.1%[38.3 µM],7.9,15.8µM*,u
CN(CC(=O)Nc1ccc(Cl)cc1)CC(=O)Nc1ccc(C(N)=O)cc1,x,x,7.5%,x,x,31.6µM*
CCN=C(Nc1ccc2c(c1)OCO2)SC1CC(=O)N(c2ccccc2F)C1=O (stereo unspecified),-16.6,-5.1%,0.6%[38.3 µM],-0.2,-5.2%,17.8µM*
COc1ccc(S(=O)(=O)Nc2cc(C(C)C)c(O)cc2C)cc1,-3.3,-19.1%,32.6%[38.3 µM],9.1,-3.6%,0.316µM*
O=S(=O)(CCN1C=CC(C(F)(F)F)=NCC1)c1ccc(Cl)cc1Cl,x,x,x,x,x,12.6µM*
O=C(CCn1c(=O)c2ccccc2n(CC(=O)Nc2ccc(F)cc2)c1=O)NCCc1ccccc1,x,x,x,2.2,x,x
CC(C)(C)NS(=O)(=O)c1ccc(OCC(=O)Nc2ccc3c(c2)OCCO3)cc1,0.7,-3.5%,-13.9%[38.3 µM],-8.2,-5.4%,1.78µM*
COc1ccc(-c2nnc3sc(C(C)N4C(=O)c5ccccc5C4=O)nn23)cc1 (stereo unspecified),-18.4,-7.7%,8.5%,-7.0,7.08µM*,-1.6%
COCCn1c(=O)c(-c2cccs2)nc2cnc(Nc3ccccc3)nc21,x,-0.8%,u,x,-2.7%,0.4%
Cc1cc(C)cc(NC2=NCC(=O)N2Cc2ccccc2)c1,-5.3,3.6%,40.2%[38.3 µM],6.0,-6.8%,0.6%
S=C(Nc1ccc(Oc2ccccc2)cc1)NC1CCCC1,u,14.1µM*,8.5%,-19.0,-6.0%,-9.8%
CN(C)S(=O)(=O)Nc1ccc2c(c1)OCO2,0.2,-0.7%,1.4%[38.3 µM],-15.2,u,1.5%
O=C(NCc1cccs1)c1ccncc1,14.3,-1.8%,-2.8%,-11.1,1.1%,-0.9%
O=C(Cn1cnc2c(nnn2Cc2ccc(Cl)cc2)c1=O)NCc1ccco1,111.6,-6.0%,8.6%,2.6,15.8µM*,u
Cc1cc(C)n(-c2nc(C)nc3c2cnn3-c2ccccc2)n1,-96.2*,2.7%,u,-0.2,u,1.2%
Cc1cccc(NC(=O)c2cc3cc([N+](=O)[O-])ccc3s2)n1,x,x,-3.4%,x,x,0.2%
NCCNC[C@H](O)CO,x,4.8%[11.4 µM],-2.5%,x,-9.4%,0.4%[13.5 µM]
Cc1cc(=O)cc2oc3cc(N)c(-c4c(C)cc(O)cc4O)c(C)c3nc1-2,x,-5.4%,114.6%,17.8,-11.7%,-5.3%
O=C(Nc1nc2nccc(-c3ccccc3)n2n1)c1ccc(F)cc1,u,3.7%,10µM*,x,-26.8%,2.0%
CN(CC(=O)NCc1ccco1)S(=O)(=O)c1cccc2cccnc12,48.8,u,-9.4%[38.3 µM],6.3,-2.9%,-15.6%
C1=C(c2ccccc2)Nc2ccccc2N=C1c1ccccc1,u,1.8%,13.6%,x,-4.8%,-1.7%
CC(=O)N1CCN=C1SCc1ccccc1,0.8,1.5%,14.5%[38.3 µM],8.4,-12.4%,u
O=C1CCCN1CC(O)CS(=O)(=O)c1ccccc1 (stereo unspecified),-26.3,3.1%,3.3%[38.3 µM],4.8,-6.3%,2.1%
COc1ccc(-c2nc(=S)[nH][nH]2)cc1,8.3,-15.4%,-8.5%[38.3 µM],u,12.6µM*,12.6µM*
